Not all results are given here.
aSyn UTR act = Activators via SNCA 5'UTR binding, MLPCN; alpha-synuclein 5'UTR reporter, activators screen; activity score, % (tested at 7.5 µM), hits read low; 300,000 compounds, 7.1% hits; AID 1814; in the data active means activity score below about -60%
Hits are given with their value; 0 = inactive.

SMILES | aSyn UTR act
COc1ccc(Nc2nc(N)nc(CSC(=S)N3CCOCC3)n2)cc1 | -87
COc1ccc(OCc2nc3ccccc3[nH]2)cc1 | -113
C/C(=N/NC(=O)c1ccc(C)s1)c1cccc(NC(=O)COc2ccc(Cl)cc2Cl)c1 | -125.7
N/C(=N\OC(=O)c1ccccc1Cl)c1ccccn1 | 0
O=C(NCCc1c[nH]c2ccccc12)c1cccnc1 | -67
Cc1nnc(-c2ccccc2)c(=O)n1/N=C/c1c(O)ccc2ccccc12 | 0
C/C(=C\C(=O)c1ccccc1)Nc1ccc(N2CCOCC2)cc1 | -63
c1ccc(CCc2nc(-c3cccnc3)no2)cc1 | -90
Cc1ccc(Oc2cnc3ccccc3n2)cc1 | -127
O=C(Nc1nc2ccccc2[nH]1)C1CCC1 | -104
Cc1nc2cc3nc(C)sc3cc2s1 | -80
CCOC(=O)CSc1nc2cc(OC)ccc2cc1C#N | -109.0
O=[N+]([O-])c1cccc(N2Cc3ccccc3C2)c1 | -113.3
CSc1nc2sc3c(c2c(=O)[nH]1)CCC(C)C3 (stereo unspecified) | -150.8
Oc1ccccc1OCc1nc2ccccc2s1 | -113.4
Cc1nnc(SCC(=O)Nc2nc3c(s2)CC(C)CC3)s1 (stereo unspecified) | -74.6
Cn1c(/C(C#N)=C/c2ccc(O)cc2)nc2ccccc21 | -125.8
Cc1ccc2nc(NC(=O)[C@H](C)N3C(=O)C4CC=CCC4C3=O)sc2c1 (stereo partly specified) | 0
CN(c1ccc(C(=O)NCCSCc2ccco2)cc1)S(C)(=O)=O | -75.9
Clc1ccc(CSc2nncn2-c2ccc3c(c2)OCCO3)cc1 | 0
Cc1nn(-c2ccc(C(=O)O)cc2)c(N)c1-c1ccccc1 | -178.9
C/C(=N\NC(=O)c1ccc2c(c1)OCO2)c1ccc(O)cc1 | -64.5
Clc1ccc(-n2ncc3c(N4CCCC4)ncnc32)cc1 | 0
CCOc1cccc(/C=C2\NC(=S)N(c3ccccc3)C2=O)c1O | -148
C/C(=N\NC(=O)c1ccccc1N)c1ccc(NC(=O)Cc2ccccc2)cc1 | -68
SMILES | aSyn UTR act
CCOC(=O)CNc1c(-c2ccc(O)cc2)nc2ccc(Cl)cn12 | -68.5
CCc1ccc(NCc2nc3ccccc3c(=O)[nH]2)cc1 | -138
COc1cccc(NC(=O)/C=C/c2ccccc2[N+](=O)[O-])c1 | -202
O=C(Nc1nnc(SCc2ccccc2F)s1)C1=COCCO1 | -117
Cc1ccc2nc3c(cc(C(N)=S)c(=N)n3CCCOC(C)C)c(=O)n2c1 | -64
O=C(Nc1cccc(F)c1)N1CCC(c2ccccc2)CC1 | -109
COc1cccc(NC(=O)CSc2nnc(-c3cccc(OC(C)C)c3)n2N)c1 | -73.2
O=C(CCN1C(=O)S/C(=C\C=C\c2ccccc2)C1=O)Nc1ccc(O)cc1 | -203.7
Brc1ccc(N=NNc2ccccc2)cc1 | -188
O=c1cc(-c2ccccc2)nc2cc(-c3ccc(F)cc3)[nH]n12 | -109
Cc1ccc(NC(=O)Nc2ccc3c(c2)CCC3)cc1 | -124
CC(C)c1ccc(N(CC(=O)NCCSC(C)(C)C)S(C)(=O)=O)cc1 | -83.5
Oc1c(Br)cc(/C=N/Nc2nncc3ccccc23)cc1Br | -109
COc1cc(CNCCO)ccc1OCC(=O)Nc1ccc(Br)cc1 | -69
O=C(NC(=S)Nc1ccc(N2CCOCC2)cc1)c1cccc(Cl)c1 | -72
O=C(c1ccc(Cl)c([N+](=O)[O-])c1)N(c1ccccn1)c1ccccn1 | -97.5
O=C(/C=C/c1ccc(-c2ccccc2)o1)c1ccccc1 | -66
Cc1csc2ncc(C(=O)NCCc3ccccc3)c(=O)n12 | -134.2
COc1ccc(-n2cnc3sc4c(c3c2=O)CCCC4)cc1 | -88
Cc1ccc(Nc2nnc(SCC(=O)Nc3cccnc3Cl)s2)cc1C | -109
CC1CCCCC1NC(=O)c1cc2c(=O)n3ccccc3nc2n1C (stereo unspecified) | -66.0
CCN(C(=O)c1cc2ccccc2oc1=O)c1ccccc1 | -123.8
O=C(COc1ccc2ccccc2c1Br)Nc1cccnc1 | -210
CC(C)(C)SCCNC(=O)c1ccc(CN2CCc3ccccc3C2)cc1 | -63
COc1ccc(-c2ccc3ccccc3n2)cc1OC | -171.4
SMILES | aSyn UTR act
Cc1ccnc(NC(=O)c2cnc(Cl)c(Cl)c2)c1 | -61.7
O=C(CCN1C(=O)c2cccc3cccc(c23)C1=O)N1CCOCC1 | -102
Cc1ccc2c(CNCc3ccccc3)cc(=O)oc2c1 | -65
CCCCc1noc2c1/C(=N\O)CC(c1ccccc1)C2 (stereo unspecified) | -77
OCCCN=c1cc(-c2ccccc2)oc2ccc(Cl)cc12 | -440.1
c1ccc(-c2csc(N3CCCCCC3)n2)cc1 | -139
COc1ccc(C(=O)/C=C/c2ccccc2F)c(OC(=O)c2ccc([N+](=O)[O-])cc2)c1 | -228.0
Cc1cc(NC(=O)c2ccccc2[N+](=O)[O-])ccc1Br | -129.6
Cc1nn(-c2nc3ccccc3s2)c(N)c1Sc1ccc(F)cc1 | -212
CCCc1cc(C(=O)Nc2ccc(C)cc2)no1 | -104
O=[N+]([O-])c1cccc(N/N=C/c2cc([N+](=O)[O-])ccc2O)c1 | -70
O=C(NCC(=O)N1CCc2ccccc2C1)c1ccccc1Cl | -101
O=C(Nc1nc2cc3c(cc2s1)OCO3)C1=COCCO1 | 0
CC(=O)Nc1nc(-c2ccccc2)ns1 | -108
CCOc1ccc2c(c1)c(N=O)c(O)n2C | -64.9
COC(=O)c1c(NC(C)=O)sc(C(=O)Nc2ccccc2)c1C | -85
CCN(C(=O)CN1C(=O)S/C(=C\C=C\c2ccccc2)C1=O)C1CCS(=O)(=O)C1 (stereo unspecified) | -117.6
COC(=O)c1c(N)sc(C(=O)NCCc2ccccc2)c1C | 0
CCc1cc(C(=O)Nc2ccc(C)cc2Br)cs1 | -255.2
CC(=O)c1c(C)[nH]c(C(=O)Nc2ccc(Cl)cc2F)c1C | -186
CCOC(=O)c1sc(=NC(=O)c2cccs2)n(C)c1C | -122
CC1=NN(c2nc(-c3ccc(C)cc3)cs2)C(=O)C1N=Nc1ccc(C(N)=O)cc1 (stereo unspecified) | 0
O=C(Nc1nccs1)c1ccc(-c2ccc([N+](=O)[O-])cc2)o1 | -141
O=C(CCOc1ccccc1)Nc1ccc(Br)cc1 | -113
N/C(=N\OC(=O)CSc1ccccc1)c1ccccn1 | -88
SMILES | aSyn UTR act
N/C(=N\OC(=O)COc1cc(Cl)c(Cl)cc1Cl)c1ccncc1 | -174.1
O=C(Nc1ccc(Cl)c(Cl)c1)c1ccc(Cl)c(Cl)c1 | -101.7
Cc1ccc(NC(=O)CNC(=O)c2ccccc2F)cc1Cl | -69.2
Cc1cccc2c1-c1sc(C(=O)Nc3nccs3)cc1CO2 | -213.2
COc1ccc(-c2cc(=O)n(-c3nc4ccccc4[nH]3)[nH]2)cc1 | -68
Oc1[nH]c2ccccc2c1C=Nc1ccccc1 | -130
NC(=O)c1c(NC(=O)c2cccnc2)sc2c1CCCC2 | -221
CCCCNc1ncnc2c1cnn2-c1ccccc1 | -260
CCc1ccccc1NC(=O)CN(C)C(=O)Cn1ncc(Cl)c(Cl)c1=O | -62.6
COc1ccc(OC)c(N/C(C)=C/C(=O)c2ccccc2)c1 | -113
COc1cc2ccccc2cc1C(=O)Nc1cccnc1 | -139
O=C(O)CC/C(=N/NC(=O)c1cccs1)c1ccccc1 | -167.2
COc1ccc(Nc2ncccc2C(=O)O)cc1 | -77.0
O=C(NCc1ccccn1)Nc1ccc(Br)cc1Cl | -72.3
CCc1c(C)nc2ncnn2c1Nc1ccc(C(C)=O)cc1 | -112
Cc1ccccc1C(=O)O/N=C(\N)c1cccc([N+](=O)[O-])c1 | -275
